Among the test systems are DU-145 prostate; MALME-3M melanoma; MDA-MB-231 breast; RXF 393 renal; SF-268 CNS; SF-295 CNS; SF-539 CNS; UACC-257 melanoma; M14 melanoma; HCT-15 colon; HT29 colon; SNB-75 CNS; SNB-19 CNS; U251 CNS; PC-3 prostate; SK-MEL-5 melanoma; UACC-62 melanoma; LOX IMVI melanoma; SK-MEL-28 melanoma.
What all share (test): NCI-60 one-dose screen, 48 h (100 = growth as untreated, 0 = no growth, -100 = all killed)
What all share (conditions): 10 µM unless noted

The panel holds about 83,000 compounds, 20% with a hit somewhere; the sample as a whole holds those more often.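 Treatment: one concentration, 48 hours, 96-well format. Scoring: percent growth, with anything below 10 considered active.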 Unmarked numbers belong to inactive results. Activity calls are given as the source filed them.

Regarding `COc1cc(NC(=O)CSc2nc3ccc(Cl)cc3c(=O)n2Cc2ccccc2)cc(OC)c1OC`, the growth is 72% in the assay with DU-145 prostate; 61.2% in the assay with MALME-3M melanoma; 44.6% in the assay on MDA-MB-231 breast; 30.7% in the assay with RXF 393 renal; 59.3% in the assay with SF-268 CNS; 84.1% in the assay on SF-295 CNS. Besides, the growth in the assay with SF-539 CNS was -6.78% (active); in the assay with UACC-257 melanoma, 70%; in the assay with M14 melanoma, 73.4%; with HCT-15 colon it was 88.3%; in the assay on HT29 colon, 56.5%; with SNB-75 CNS, 53.4%. In addition, the growth in the assay with SNB-19 CNS was 88.3%; in the assay on U251 CNS, 55.5%; with PC-3 prostate, 71.1%; with SK-MEL-5 melanoma, 45.5%; in the assay on UACC-62 melanoma it was 43.2%; with LOX IMVI melanoma, 74.5%. Also, the growth in the assay with SK-MEL-28 melanoma is 78.2%.
On to `O=C(N/N=C/c1ccc([N+](=O)[O-])o1)c1ccc(O)cc1`, for which the growth with MALME-3M melanoma was -34.9% (active); with MDA-MB-231 breast, 57.9%; in the assay on RXF 393 renal, 82.5%; in the assay with SF-268 CNS it was 12.6%; with SF-295 CNS, 49.8%; with SF-539 CNS, 8.11% (active). For the same molecule, the growth in the assay on UACC-257 melanoma is 17.1%; in the assay on M14 melanoma, 4.75% (active); in the assay on HCT-15 colon, 42.9%; with HT29 colon, 17.1%; with SNB-75 CNS, 84.7%; in the assay with SNB-19 CNS it was 54%. In addition, the growth in the assay on U251 CNS was 34%; in the assay on PC-3 prostate, 87.4%; in the assay on SK-MEL-5 melanoma, 2.57% (active); in the assay with UACC-62 melanoma, 47.5%; in the assay on LOX IMVI melanoma it was 12.9%; in the assay on SK-MEL-28 melanoma, 77.7%.
As to `CC(C)(C)c1nn(-c2ccccc2)c2c1C(=O)CSC(c1ccccc1Cl)N2` (stereo not given), the growth in the assay with DU-145 prostate was 26.7%; in the assay on MALME-3M melanoma, 53.5%; in the assay with MDA-MB-231 breast, 66%; in the assay on RXF 393 renal it was -10.4% (active); in the assay with SF-268 CNS, 50.4%; with SF-295 CNS it was -13.4% (active). In addition, the growth in the assay on SF-539 CNS was 15.7%; in the assay on UACC-257 melanoma, 77.4%; in the assay on M14 melanoma, 11.2%; with HCT-15 colon, 25.1%; in the assay on HT29 colon it was 18.5%; with SNB-75 CNS it was -1.74% (active). The growth in the assay on SNB-19 CNS is 39.8%; in the assay on PC-3 prostate it was 15.5%; in the assay with SK-MEL-5 melanoma, 11.6%; in the assay with UACC-62 melanoma, 38.7%; in the assay on LOX IMVI melanoma, 35.5%; in the assay on SK-MEL-28 melanoma it was 47.3%.
For `Nc1ccc(C2=NNC(=O)Cc3cc4c(cc32)OCCO4)cc1Cl`, the growth was 67.5% in the assay on DU-145 prostate; 40.9% in the assay with MALME-3M melanoma; 61.4% in the assay with MDA-MB-231 breast; 49.9% in the assay with RXF 393 renal; 59.7% in the assay on SF-268 CNS; 15.9% in the assay on SF-295 CNS. Besides, the growth with SF-539 CNS was 49.4%; in the assay on UACC-257 melanoma, 72.7%; in the assay with M14 melanoma, 16.8%; in the assay with HCT-15 colon it was 28.9%; with HT29 colon, 9.09% (active); with SNB-75 CNS, -1.14% (active). Further, the growth was 57.5% with SNB-19 CNS; 53% with PC-3 prostate; 29.8% with SK-MEL-5 melanoma; 38% in the assay with UACC-62 melanoma; 39% in the assay with LOX IMVI melanoma; 56.4% in the assay with SK-MEL-28 melanoma.
Regarding `CCCCCCCCCCCC1=NC(C)(C)CN1C(C)C`, the growth in the assay with DU-145 prostate was 68.9%; in the assay with MALME-3M melanoma, 59.8%; with MDA-MB-231 breast it was 53.7%; with RXF 393 renal, 5.65% (active); in the assay on SF-268 CNS, 71.9%; in the assay on SF-295 CNS, 62.6%. Also, the growth was 55.6% with SF-539 CNS; -9.06% (active) in the assay on UACC-257 melanoma; -26.6% (active) with M14 melanoma; 11.8% with HCT-15 colon; 0.372% (active) with HT29 colon; 52% with SNB-75 CNS. Moreover, the growth in the assay on SNB-19 CNS was 86.7%; with U251 CNS it was 37%; with PC-3 prostate, 34.6%; in the assay on SK-MEL-5 melanoma it was -24.7% (active); with UACC-62 melanoma, -51.3% (active); in the assay with LOX IMVI melanoma, 34.6%. In addition, the growth with SK-MEL-28 melanoma was -54.7% (active).
In the case of `CCCCCCCCOC(=O)C(C)OC(=O)OCCOCCOC(=O)OC(C)C(=O)OCCCCCCCC` (stereo not given), the growth in the assay on DU-145 prostate is 104%; in the assay with MALME-3M melanoma, 89.3%; in the assay on MDA-MB-231 breast, 107%; with RXF 393 renal it was 110%; in the assay on SF-268 CNS it was 103%; in the assay with SF-295 CNS it was 93.6%. The growth with SF-539 CNS was 109%; in the assay with UACC-257 melanoma, 107%; in the assay with M14 melanoma, 96.5%; in the assay with HCT-15 colon, 111%; in the assay on HT29 colon, 115%; in the assay on SNB-75 CNS, 102%. The growth with SNB-19 CNS was 104%; in the assay with U251 CNS it was 106%; with PC-3 prostate it was 87.7%; in the assay with SK-MEL-5 melanoma it was 107%; in the assay on UACC-62 melanoma it was 94.2%; with LOX IMVI melanoma, 101%. The growth in the assay with SK-MEL-28 melanoma is 106%.
`CCCCCCCCCCCC1=NC(C)(C)CN1CCO`: the growth with DU-145 prostate was 77.8%; in the assay with MALME-3M melanoma it was 88.9%; in the assay on MDA-MB-231 breast, 53.7%; in the assay with RXF 393 renal, 35.4%; in the assay with SF-268 CNS, 67.2%; in the assay with SF-295 CNS, 81.4%. Besides, the growth with SF-539 CNS was 78.9%; in the assay with UACC-257 melanoma, 77.9%; in the assay with M14 melanoma it was 48.4%; with HCT-15 colon, 18%; with HT29 colon, -25.2% (active); in the assay on SNB-75 CNS, 65.2%. Further, the growth in the assay on SNB-19 CNS is 100%; in the assay with U251 CNS it was 21.8%; in the assay on PC-3 prostate, 42.5%; in the assay on SK-MEL-5 melanoma it was 58.9%; in the assay on UACC-62 melanoma, -14.3% (active); with LOX IMVI melanoma, 6.59% (active). In the assay on SK-MEL-28 melanoma, the growth was 68.5%.
For `Cc1ccc2c(C)c3c(ccc4ccccc43)c[n+]2c1`, the growth with DU-145 prostate is 85%; with MALME-3M melanoma, -8.06% (active); with MDA-MB-231 breast it was 72.7%; with RXF 393 renal, 104%; in the assay with SF-268 CNS, 31.5%; in the assay on SF-295 CNS it was 36.4%. Further, the growth was 72.8% in the assay on SF-539 CNS; 69.2% with UACC-257 melanoma; 89% in the assay with M14 melanoma; 95.8% in the assay with HCT-15 colon; 88.1% with HT29 colon; 65% in the assay with SNB-75 CNS. Besides, the growth in the assay with SNB-19 CNS was 24%; in the assay with SK-MEL-5 melanoma, -25.6% (active); in the assay on UACC-62 melanoma, 74.2%; with LOX IMVI melanoma, 91.9%; in the assay on SK-MEL-28 melanoma, 77.8%.
For the molecule `CC1(C)CN(CCNc2nccc(-c3c(-c4cccc(O)c4)nc4sccn34)n2)S(=O)(=O)N1`, the growth was 67.9% in the assay with DU-145 prostate; 5.36% (active) with MALME-3M melanoma; 53.8% in the assay on MDA-MB-231 breast; 57.1% in the assay on RXF 393 renal; 84% in the assay with SF-268 CNS; 92.9% in the assay with SF-295 CNS. Moreover, the growth is 87.2% with SF-539 CNS; 46.8% in the assay on UACC-257 melanoma; -1.68% (active) with M14 melanoma; 95.7% in the assay on HCT-15 colon; 54.4% with HT29 colon; 30.5% with SNB-75 CNS. Besides, the growth in the assay with SNB-19 CNS is 87.8%; with U251 CNS it was 74%; in the assay with PC-3 prostate, 50.8%; in the assay on SK-MEL-5 melanoma it was 58.4%; in the assay on UACC-62 melanoma, -8.38% (active); in the assay on LOX IMVI melanoma, 18.2%. In addition, the growth in the assay on SK-MEL-28 melanoma was 20.1%.
As to `CCOC(=O)c1ccc2c(c1)nc(-c1ccc(Cl)cc1)n2-c1cc(C(C)(C)C)[nH]n1`, the growth was 53.4% in the assay with DU-145 prostate; 33.5% in the assay with MALME-3M melanoma; 54.1% in the assay with MDA-MB-231 breast; 21.4% in the assay on RXF 393 renal; 44.8% in the assay on SF-268 CNS; 16.9% in the assay with SF-295 CNS. In addition, the growth in the assay with SF-539 CNS was 11.3%; with UACC-257 melanoma it was 73.2%; with M14 melanoma, 9.36% (active); in the assay on HCT-15 colon, 20.2%; in the assay on HT29 colon, 18.5%; with SNB-75 CNS, 18.2%. The growth is 48% in the assay on SNB-19 CNS; 33.6% in the assay on U251 CNS; 48.7% in the assay on PC-3 prostate; 0.494% (active) with SK-MEL-5 melanoma; 25.5% in the assay on UACC-62 melanoma; 27.8% with LOX IMVI melanoma. In addition, the growth in the assay with SK-MEL-28 melanoma was 36.2%.
